Values joined by “and” are separate entries in the source; they are usually repeats but may differ in a detail not shown here. Identical values can stand only once. Inconclusive results are not listed. Some compounds were tested as several samples or in several runs, with calls that do not always agree. Active and inactive are the calls of the source. Unless noted, the call rests on the fitted dose curve.
Tests used:
[1] = Nuclear factor erythroid 2-related factor 2/antioxidant responsive element (Nrf2/ARE) small molecule agonists: qHTS cell viability counter screen in human keratinocytes (AID 1919968; active means well fitted curve in the direction sought with a large enough effect in the repeat runs; an effect the other way counts as inactive or inconclusive; further: nearly all actives have a fitted effect of over 55% in size; further: potency means the concentration at half of the fitted maximal effect)
Procedure, shortened: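 Stably transfected HaCaT (KeratinoSens), 1,500/well. Test agents in DMSO were applied for 23 h, 37 C/5% CO2. CellTiter-Fluor was incubated 1 h before the fluorescence read.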

[2] = Nuclear factor erythroid 2-related factor 2/antioxidant responsive element (Nrf2/ARE) small molecule agonists: luciferase reporter gene qHTS assay in human keratinocytes (AID 1919969); further: nearly all actives have a fitted effect of over 35% in size; further: potency means the concentration at half of the fitted maximal effect
[3] = molecular target: Gonadotropin-releasing hormone receptor (Homo sapiens) (UniProt P30968); assay: Human gonadotropin-releasing hormone receptor (GnRHR) small molecule agonists, calcium flux assay in GnRHR-HEK293 cells (AID 1920063); further: nearly all actives have a fitted effect of over 35% in size; further: potency means the concentration at half of the fitted maximal effect
Gonadotropin-releasing hormone receptor (Homo sapiens), sequence (P30968 whole entry, looked up): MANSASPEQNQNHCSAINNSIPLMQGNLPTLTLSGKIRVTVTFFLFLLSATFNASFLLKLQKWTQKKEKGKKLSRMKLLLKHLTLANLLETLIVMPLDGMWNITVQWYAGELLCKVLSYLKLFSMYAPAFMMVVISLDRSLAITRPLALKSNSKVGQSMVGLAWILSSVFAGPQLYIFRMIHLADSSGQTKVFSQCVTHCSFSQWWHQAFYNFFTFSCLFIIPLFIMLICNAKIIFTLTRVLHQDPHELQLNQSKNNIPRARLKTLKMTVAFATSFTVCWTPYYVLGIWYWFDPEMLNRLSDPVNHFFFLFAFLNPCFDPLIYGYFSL
Procedure, shortened: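 Stable human GnRHR HEK293 line. 18 h plating, then calcium dye for 1 h at 37 C. Agonist-mode compound addition from DMSO stocks; fluorescence monitored 3 min.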

[4] = molecular target: KiSS-1 receptor (Homo sapiens) (UniProt Q969F8); assay: Human kisspeptin (KISS1R) small molecule agonists, calcium flux assay in KISS1R-HEK293 cells (AID 1920064; active means well fitted curve in the direction sought with a large enough effect in the repeat runs; an effect the other way counts as inactive or inconclusive)
KiSS-1 receptor (Homo sapiens), sequence (Q969F8 whole entry, looked up): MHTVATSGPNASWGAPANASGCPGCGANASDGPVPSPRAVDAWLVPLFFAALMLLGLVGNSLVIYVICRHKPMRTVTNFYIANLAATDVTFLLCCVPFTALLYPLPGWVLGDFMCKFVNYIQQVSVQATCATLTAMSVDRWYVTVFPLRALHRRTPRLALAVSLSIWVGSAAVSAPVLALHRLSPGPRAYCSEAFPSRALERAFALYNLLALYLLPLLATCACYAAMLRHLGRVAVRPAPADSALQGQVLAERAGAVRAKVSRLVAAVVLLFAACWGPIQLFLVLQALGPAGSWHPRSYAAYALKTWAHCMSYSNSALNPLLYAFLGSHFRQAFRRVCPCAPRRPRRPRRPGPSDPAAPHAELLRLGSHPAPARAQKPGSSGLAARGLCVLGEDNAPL
Procedure, shortened: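 After overnight (18 h) culture at 37 C/5% CO2, human KISS1R-HEK293 cells received calcium dye for 1 h, then test compound; emission at 540 nm (excitation 480 nm) was tracked for 3 min.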

[5] = G protein-coupled receptor (GPCR) small molecule agonists, calcium flux assay: HEK293 wild type cell line counter screen (AID 1920065)
Procedure, shortened: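 Following 18 h incubation at 37 C/5% CO2, plates got calcium dye for 1 h; compounds, ATP or DMSO were then pinned in and fluorescence followed kinetically (480/540 nm).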

[6] = p53 small molecule agonists, cell-based qHTS assay with human liver microsomes (AID 1963577);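 further: p53 response element beta-lactamase reporter cells with liver microsomes plus NADPH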
Procedure, shortened: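 Steps: plate p53RE-bla cells, incubate 5 h at 37 C; add compound in DMSO; add microsomes (0.5 mg/mL final) and NADPH (0.5 mg/mL final); incubate 16 h at 37 C; add LiveBLAzer, 2 h RT; read fluorescence.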

[7] = p53 small molecule agonists, cell-based qHTS assay with rat liver microsomes (AID 1963578)
Procedure, shortened: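 Metabolic activation is supplied by rat liver microsomes with NADPH (each 0.5 mg/mL final). p53RE-bla cells incubate with compound 16 h at 37 C; reporter activity is measured by LiveBLAzer fluorescence.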

[8] = p53 small molecule agonists, cell-based qHTS assay with human liver microsomes: qHTS cell viability counter screen (AID 1963579); further: nearly all actives have a fitted effect of over 45% in size; further: potency means the concentration at half of the fitted maximal effect
Procedure, shortened: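 After the 460/530 nm beta-lactamase read, CellTiter-Glo was added to the same wells and luminescence measured after 30 min at room temperature, giving viability of p53RE-bla cells treated 16 h with compounds plus microsomes and NADPH.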

[9] = p53 small molecule agonists, cell-based qHTS assay with rat liver microsomes: qHTS cell viability counter screen (AID 1963580); further: nearly all actives have a fitted effect of over 45% in size
Procedure, shortened: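 Cytotoxicity counter screen: intracellular ATP read by CellTiter-Glo luminescence in the p53 reporter wells. HCT-116 p53RE-bla cells were treated for 16 h at 37 C alongside rat liver microsomes and NADPH, each 0.5 mg/mL final.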

[10] = p53 small molecule agonists, cell-based qHTS assay: qHTS cell viability counter screen (AID 1963581); further: nearly all actives have a fitted effect of over 45% in size
Procedure, shortened: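 qHTS counter screen: 16 h compound exposure at 37 C of p53RE-bla HCT-116 cells (4,000 per well, seeded 5 h prior), cell viability by ATP luminescence.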

[11] = p53 small molecule agonists, cell-based qHTS assay (AID 1963582; active means well fitted activation curve with a large enough effect in the signal ratio in the repeat runs, not every such curve was filed as active; the % refers to the signal ratio; further: potency means the concentration at half of the fitted maximal effect)
Procedure, shortened: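 Measured: fluorescence from cleaved LiveBLAzer substrate. System: p53RE-bla cells, 16 h compound treatment at 37 C, 2 h substrate step at room temperature.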

[12] = molecular target: 5-hydroxytryptamine receptor 2A (Homo sapiens) (UniProt P28223); assay: 5-hydroxytryptamine receptor 2A (HTR2A) small molecule antagonists, cell-based qHTS assay (AID 1963586); further: nearly all actives have a fitted effect of over 45% in size; further: potency means the concentration at half of the fitted maximal effect
5-hydroxytryptamine receptor 2A (Homo sapiens), sequence (P28223 whole entry, looked up): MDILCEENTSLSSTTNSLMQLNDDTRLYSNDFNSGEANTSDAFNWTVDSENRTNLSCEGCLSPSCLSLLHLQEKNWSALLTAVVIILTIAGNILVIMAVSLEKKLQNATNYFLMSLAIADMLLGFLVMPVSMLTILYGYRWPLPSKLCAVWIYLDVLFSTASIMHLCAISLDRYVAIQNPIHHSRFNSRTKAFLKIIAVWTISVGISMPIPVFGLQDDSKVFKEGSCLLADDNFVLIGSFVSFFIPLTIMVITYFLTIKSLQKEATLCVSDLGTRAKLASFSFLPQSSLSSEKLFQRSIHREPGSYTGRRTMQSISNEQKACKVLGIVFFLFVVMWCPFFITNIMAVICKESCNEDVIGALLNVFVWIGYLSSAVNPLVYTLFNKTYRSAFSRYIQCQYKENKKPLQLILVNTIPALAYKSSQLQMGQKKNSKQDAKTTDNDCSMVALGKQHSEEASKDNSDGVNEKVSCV
Procedure, shortened: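 CHO cells stably expressing human HTR2A were plated for 18 h at 37 C, then loaded with calcium dye for 1 h. Compounds were preincubated 5 min at room temperature before DOI (4 nM solution) was added. Kinetic fluorescence was read for 3 min.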

[13] = molecular target: 5-hydroxytryptamine receptor 2A (Homo sapiens) (UniProt P28223); assay: 5-hydroxytryptamine receptor 2A (HTR2A) small molecule agonists, cell-based qHTS assay (AID 1963587); further: nearly all actives have a fitted effect of over 30% in size; further: potency means the concentration at half of the fitted maximal effect
Procedure, shortened: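 Kinetic calcium-flux fluorescence (2 min, 1 sec intervals) after compound addition in agonist mode. HTR2A-CHO cells were cultured 18 h, then dye-loaded 1 h at 37 C.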

[14] = molecular target: Muscarinic acetylcholine receptor M1 (Homo sapiens) (UniProt P11229); assay: Cholinergic receptor muscarinic 1 (CHRM1) small molecule antagonists, cell-based qHTS assay (AID 1963588); further: nearly all actives have a fitted effect of over 40% in size
Muscarinic acetylcholine receptor M1 (Homo sapiens), sequence (P11229 whole entry, looked up): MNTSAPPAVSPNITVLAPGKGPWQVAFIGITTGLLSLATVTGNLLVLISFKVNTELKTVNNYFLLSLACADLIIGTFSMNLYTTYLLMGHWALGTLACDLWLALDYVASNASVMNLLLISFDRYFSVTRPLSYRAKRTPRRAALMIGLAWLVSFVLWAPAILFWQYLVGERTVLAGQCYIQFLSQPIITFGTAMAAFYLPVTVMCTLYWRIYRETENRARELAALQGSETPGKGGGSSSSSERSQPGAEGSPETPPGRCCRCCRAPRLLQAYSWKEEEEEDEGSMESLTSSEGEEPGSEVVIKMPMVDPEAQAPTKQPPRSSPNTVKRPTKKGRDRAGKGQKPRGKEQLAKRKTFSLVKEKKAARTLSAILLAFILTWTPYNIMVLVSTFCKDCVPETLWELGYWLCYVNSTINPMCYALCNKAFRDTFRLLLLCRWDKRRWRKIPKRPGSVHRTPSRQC
Procedure, shortened: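 Compounds were tested at 15 concentrations in three independent runs. Dye-loaded CHRM1-CHO cells were exposed 5 min at room temperature before stimulation by acetylcholine added at 50nM. Intracellular calcium was read kinetically on FDSS for 3 min.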

[15] = cAMP Responsive Elements (CRE) small molecule agonists, cell-based qHTS assay (AID 1963590)
Procedure, shortened: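 Test agents in DMSO were incubated 3 h at 37 C/5% CO2 with CRE-bla HEK 293T cells seeded 18 h earlier; LiveBLAzer B/G FRET substrate was added and read after 2 h at room temperature.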

[16] = molecular target: Beta-2 adrenergic receptor (Homo sapiens) (UniProt P07550); assay: Adrenergic beta2 receptor (ADRB2) small molecule antagonists, cell-based qHTS assay (AID 1963592); further: series mostly up to about 92 µM; nearly all actives have a fitted effect of over 50% in size
Beta-2 adrenergic receptor (Homo sapiens), sequence (P07550 whole entry, looked up): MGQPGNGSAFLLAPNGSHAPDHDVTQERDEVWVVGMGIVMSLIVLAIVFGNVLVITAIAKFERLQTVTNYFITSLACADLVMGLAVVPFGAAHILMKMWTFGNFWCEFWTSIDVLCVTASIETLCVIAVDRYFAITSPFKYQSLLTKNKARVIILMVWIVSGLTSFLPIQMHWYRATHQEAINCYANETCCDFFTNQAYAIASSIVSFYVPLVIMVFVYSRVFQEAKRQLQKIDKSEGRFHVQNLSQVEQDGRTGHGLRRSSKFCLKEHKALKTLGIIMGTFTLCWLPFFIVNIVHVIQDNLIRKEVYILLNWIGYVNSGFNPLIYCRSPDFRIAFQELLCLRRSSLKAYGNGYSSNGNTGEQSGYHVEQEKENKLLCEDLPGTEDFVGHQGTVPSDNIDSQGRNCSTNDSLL
Procedure, shortened: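 Assay format: CHO-ADRB2 cells, 18-20hr seeding at 37C/5% CO2, then compound plus 1nM isoproterenol agonist mix for 0.5hr RT. Homogeneous time-resolved fluorescence cAMP detection after 1hr, expressed as 665/615 nm ratio.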

[17] = molecular target: D(2) dopamine receptor (Homo sapiens) (UniProt P14416); assay: Dopamine D2 receptor (DRD2) small molecule agonists, cell-based qHTS assay (AID 1963594); further: nearly all actives have a fitted effect of over 35% in size
D(2) dopamine receptor (Homo sapiens), sequence (P14416 whole entry, looked up): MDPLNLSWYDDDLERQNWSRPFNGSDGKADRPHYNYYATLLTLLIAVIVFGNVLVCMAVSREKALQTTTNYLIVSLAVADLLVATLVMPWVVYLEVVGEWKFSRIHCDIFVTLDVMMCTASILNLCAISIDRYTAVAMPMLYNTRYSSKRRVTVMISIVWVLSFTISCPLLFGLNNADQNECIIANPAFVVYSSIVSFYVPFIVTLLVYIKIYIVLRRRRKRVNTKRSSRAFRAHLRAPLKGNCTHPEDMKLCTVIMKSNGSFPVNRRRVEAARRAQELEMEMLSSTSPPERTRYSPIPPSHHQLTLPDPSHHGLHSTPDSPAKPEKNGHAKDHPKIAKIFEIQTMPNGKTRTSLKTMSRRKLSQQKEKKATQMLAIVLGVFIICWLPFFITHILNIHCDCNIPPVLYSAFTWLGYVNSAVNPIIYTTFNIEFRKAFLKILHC
Procedure, shortened: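 cAMP accumulation in DRD2-HEK293 cells measured by HTRF after 1 h detection; compounds added 10 min before NKH477 (200nM […]) forskolin-analogue stimulation, 30 min at room temperature, with Ro20-1724 present at 0.1 mM final.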

[18] = molecular target: Muscarinic acetylcholine receptor M1 (Homo sapiens) (UniProt P11229); assay: Cholinergic receptor muscarinic 1 (CHRM1) small molecule agonists, cell-based qHTS assay (AID 1963589); further: nearly all actives have a fitted effect of over 35% in size
Procedure, shortened: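 Kinetic fluorescence (1 s intervals) of calcium-sensitive dye in human M1 CHO cells after compound addition; cells pre-incubated 18 h at 37 C/5% CO2 and dye-loaded 1 h.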

[19] = molecular target: D(2) dopamine receptor (Homo sapiens) (UniProt P14416); assay: Dopamine D2 receptor (DRD2) small molecule antagonists, cell-based qHTS assay (AID 1963595; active means well fitted inhibition curve with a large enough effect in the signal ratio in the repeat runs, with a control signal flat; the % refers to the signal ratio; further: potency means the concentration at half of the fitted maximal effect)
Procedure, shortened: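 HEK293 cells stably expressing DRD2, preincubated with 0.1 mM Ro20-1724 and compounds 10 min, were stimulated with 200 nM NKH477 plus 12 nM quinpirole for 30 min at room temperature; cAMP measured by HTRF (665/620 nm).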

[20] = cAMP Responsive Elements (CRE) small molecule antagonists, cell-based qHTS assay (AID 1963591; active means well fitted inhibition curve with a large enough effect in the signal ratio in the repeat runs, not every such curve was filed as active; the % refers to the signal ratio)
Procedure, shortened: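 Reporter line CRE-bla HEK 293T in dialyzed-FBS DMEM; cells preincubated 18 h, treated 3 h with compound plus NKH477 (0.25 uM final); LiveBLAzer FRET, 2 h RT.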

Measured: Potency

Cc1ccc2c(C)cccc2c1
not listed: [18] | [19] | [20]
inactive: all other assays above

O=C1C(Cl)=C(Cl)C(=O)c2ccccc21
active: [1] 24.4 µM and 48.6 µM | [2] 5.46 µM and 8.63 µM | [3] 34.8 µM | [8] 14.5 µM | [12] 26.6 µM | [13] 6.94 µM | [19] 21.7 µM
not listed: [15] | [16] | [20]
inactive: all other assays above

C1CN2CCC1CC2
not listed: [15] | [20]
inactive: all other assays above

CN1C(=O)NC(=O)C(C)(C2=CCCCC2)C1=O (stereo not drawn)
not listed: [13] | [19]
inactive: all other assays above

CCCOC(=O)c1cncn1C(C)c1ccccc1 (stereo not drawn)
not listed: [13] | [20]
inactive: all other assays above

Cc1ncc2n1-c1ccc(Cl)cc1C(c1ccccc1F)=NC2
not listed: [12]
inactive: all other assays above

CCOS(C)(=O)=O
not listed: [13]
inactive: all other assays above

CC(C(=O)c1ccccc1)N(C)C (stereo not drawn)
not listed: [12] | [18]
inactive: all other assays above

O=C([O-])c1ccccn1.O=C([O-])c1ccccn1.O=C([O-])c1ccccn1.[Cr+3]
not listed: [12] | [13]
inactive: all other assays above

Cc1ccc2cc(C)ccc2c1
not listed: [13] | [17]
inactive: all other assays above

Cc1cc(-c2ccc(N)c(C)c2)ccc1N
inactive and 4.07 µM (active): [8]
not listed: [12] | [16]
inactive: all other assays above

COc1ccccc1OC
not listed: [12] | [18]
inactive: all other assays above

C[N+](=O)[O-]
not listed: [13]
inactive: all other assays above

O=c1n(Cl)c(=O)n(Cl)c(=O)n1Cl
not listed: [13] | [18]
inactive: all other assays above

Nc1c(Cl)c(Cl)nc(C(=O)O)c1Cl
not listed: [13] | [15] | [20]
inactive: all other assays above

c1cc2c3c(cccc3c1)CC2
not listed: [12] | [18]
inactive: all other assays above

CN(C)CCO
69.1 µM (active) and inactive: [2]
not listed: [12]
inactive: all other assays above

O=C(Cl)C(Cl)Cl
not listed: [12]
inactive: all other assays above

COC(=O)C(Cl)C(=O)OC
not listed: [12]
inactive: all other assays above

ClC1=C(Cl)[C@]2(Cl)[C@@H]3[C@@H](Cl)[C@@H](Cl)C[C@@H]3[C@@]1(Cl)C2(Cl)Cl
not listed: [12] | [17]
inactive: all other assays above

NNC(=S)NN
active: [1] 6.28 µM and 30.6 µM | [2] 2.5 µM
not listed: [12]
inactive: all other assays above

COCC(=O)N(c1c(C)cccc1C)C(C)C(=O)OC (stereo not drawn)
not listed: [13] | [14]
inactive: all other assays above

CCCN(CCC)N=O
not listed: [12]
inactive: all other assays above

COP(=O)(O)OC
not listed: [13]
inactive: all other assays above

Nc1ccccc1Cl
not listed: [12] | [16]
inactive: all other assays above

CCOC(=O)C1(c2ccccc2)CCN(CCC(C#N)(c2ccccc2)c2ccccc2)CC1
active: [11] 7.93 µM
not listed: [12] | [17]
inactive: all other assays above

NC(=O)CCl
active: [2] 61.1 µM
not listed: [13] | [15] | [19]
inactive: all other assays above

Cc1ccccc1CCl
not listed: [12] | [13]
inactive: all other assays above

O=P(Cl)(Cl)Cl
not listed: [12] | [13]
inactive: all other assays above

CCCCOCCOC(C)=O
not listed: [13] | [20]
inactive: all other assays above

CCCCN(CCCCO)N=O
not listed: [12] | [14]
inactive: all other assays above

From PubChem BioAssay (Tox21)
